Peg3 prom inh = inhibitors of Peg3 promoter; 360,000 compounds, 1.7% hits; AID 588405; HeLa PEG-Prom luciferase reporter, luminescence, overnight; inhibition, % at 20 µM;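 active = inhibition of at least 50% at 20 µM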
CF NFkB inh = inhibitors of cystic fibrosis induced NF-kB; 360,000 compounds, 0.86% hits; KKLEB NF-kB-GFP reporter, PAF-induced, GFP fluorescence overnight; inhibition, % at 5 µM;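 active = at least 50% inhibition at 5 µM, scaled per plate between neutral and stimulator controls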;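 also: PAF is a Pseudomonas aeruginosa culture filtrate used as stimulus; plate controls were PAF-stimulated DMSO wells for no effect and unstimulated DMSO wells for full effect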
TWEAK-Fn14 inh = TWEAK-Fn14 signaling inhibition; inhibition, % at 10 µM; TWEAK-stimulated Fn14 reporter cells, luciferase luminescence, 8 h; 360,000 compounds, 2% hits; AID 1159606; in the data active = inhibition above about 50%
KKLEB cytotox = CF airway cell cytotoxicity counter-screen | activity change (cytotoxicity), % at 5 µM | KKLEB CF airway cells viability, ATPlite luminescence, overnight; stronger effect = lower value; cells stimulated with P. aeruginosa culture filtrate | AID 602141 | 360,000 compounds, 0.36% hits;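 active = corrected activity change at or below -50% at 5 µM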
HIF-2a inh = blocks HIF-2a reporter activity; inhibition, % at 18.8 µM; 786-0 RCC cells HIF-2a reporter, luciferase luminescence, overnight; 360,000 compounds, 0.72% hits;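 active = inhibition of the luminescence signal of 40% or more relative to plate controls, in a single-dose primary screen at 18.75 µM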
TROY NFkB inh = blocks TROY-dependent signaling in reporter cells; Q293 LMP1-TROYcd NF-kB luciferase reporter, 4 h; inhibition, % at 10 µM; 360,000 compounds, 0.98% hits; AID 1347056;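 active = compounds whose plate-normalised and pattern-corrected inhibition of the luciferase reporter signal at the single screening dose is 50% or more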
Starred values were filed as active, the others as inactive; nt = no result given. Most compounds without a hit are left out; they make up all but 4% or so of the library.

SMILES	Peg3 prom inh	CF NFkB inh	TWEAK-Fn14 inh	KKLEB cytotox	HIF-2a inh	TROY NFkB inh
C#C[C@]1(O)CCC2C3CCC4=Cc5oncc5CC4(C)C3CCC21C (some centres undefined)	18	18	0	23	20	51*
COc1ccccc1C(=O)NNC(=O)C1CCCO1 (centres undefined)	-6	-13	17	0	6	20
Fc1ccc(-c2csc3ncnc(N4CCN(c5ccccc5)CC4)c23)cc1	29	14	32	-12	-11	34
COc1ccc(CCNC(=O)c2cc3c(=O)n4ccccc4nc3n(Cc3ccco3)c2=N)cc1OC	73*	-5	96*	6	-41	62*
COc1cc(/C=C(/C#N)c2nc3ccccc3[nH]2)ccc1OCC(=O)Nc1ccccc1C	104*	-21	-39	3	14	-2
CCNC(=O)COc1ccc(/C=C2\COc3ccccc3C2=O)cc1OC	71*	11	46	4	17	32
CCCCCCSc1ccc(-c2nc3ccc(C)cn3c2NCc2ccccc2)cc1OC	-123	20	-26	-5	-183	-27
CSc1ccc(/C=N/NC(=O)c2ccc(C)c(C)c2)cc1	-86	-19	-7	8	-147	-64
COc1ccc(C(=O)NCCCn2cccn2)cc1OC1CCN(C(C)=O)CC1	9	-10	2	27	14	-6
CC(=NNC(=S)N(Cc1ccccn1)Cc1ccccn1)c1cnccn1	54*	-52	-9	-2	-72	5
C=CS(=O)(=O)N(Cc1ccccc1)[C@H](CO)CC(C)C	5	-14	14	-1	16	-10
Cc1nn(Cc2c(Cl)cccc2Cl)c(C)c1NC(=O)c1cn(-c2ccccc2)nc1-c1ccccc1	115*	23	70*	-42	34	27
OCCCCNCc1ccc(OCc2ccc(Cl)cc2Cl)cc1	100*	23	-19	-15	-23	-19
CCC(=Cc1ccccc1O)c1ccncc1	9	10	21	12	3	19
COc1ccc(N2c3ccccc3CN(Cc3ccccc3)CC2Cc2cc(OC)c(OC)c(OC)c2)cc1 (centres undefined)	6	16	-57	-10	-24	-25
CC(=O)/C=C1\OCc2ccccc21	nt	nt	nt	nt	-22	nt
CCOc1ccc2nc(NC(=O)CSc3nc4c(c(=O)n(C)c(=O)n4C)n3C(C)C)sc2c1	35	9	53*	2	-58	50*
COc1cc(Br)cc(C(=O)N2CCc3ccccc32)c1OC	7	16	24	-3	16	-11
CN1CCN(C(c2ccc(Br)cc2)c2cc(Cl)c3cccnc3c2O)CC1 (centres undefined)	41	41	14	-9	50*	-4
COc1ccc(OCc2nnc(SC(C)C(=O)Nc3ccc(N4CCOCC4)cc3)n2C)cc1 (centres undefined)	-11	-2	3	-12	-3	6
COC(=O)[C@@]12C[C@@H](CC(=O)N3CCCC3)C(=O)N(Cc3ccccc3)C1=CCC(C)(C)C2	nt	nt	nt	nt	2	nt
CN1CCN(c2ccc(S(=O)(=O)N3CCCCC3)cc2NC(=O)/C=C/c2ccc(OC(F)F)cc2)CC1	76*	17	-12	-10	11	-11
Cc1ccccc1NC(=O)c1ccc(NS(=O)(=O)c2cc(C(C)(C)C)cc(C)c2C)cc1	23	-14	52*	-7	-11	37
CC(C)CCn1c(COc2ccccc2)nn(CCC#N)c1=S	10	14	-8	-3	14	5
Cc1cc(OCC(=O)OCC(=O)N2CCCc3ccccc32)ccc1Cl	14	16	16	-15	13	5
SMILES	Peg3 prom inh	CF NFkB inh	TWEAK-Fn14 inh	KKLEB cytotox	HIF-2a inh	TROY NFkB inh
CN1/C(=C\C(=O)c2cccnc2)C(C)(C)c2ccccc21	-56	-1	-23	-8	-63	-26
O=C(NCCCl)NNc1c(Cl)cc(Cl)cc1Cl	-110	5	51*	-5	-111	72*
CCN(CC)c1nc(C#N)nc(N(CC)CC)n1	4	12	-1	-7	17	1
Cc1cc(C(=O)COC(=O)c2ccc(O)cc2)c(C)n1CC1CCCO1 (centres undefined)	-171	-7	50	7	-164	62*
COc1ccc(CN2CCN(C(=O)CCC(=O)Nc3nnc(C4CCCCC4)s3)CC2)cc1F	-17	7	13	8	-9	17
Cc1ccccc1-c1nc2sc3c(c2c(=O)n1N)CCCC3	-247	-18	71*	-13	-127	77*
CCCCN(Cc1ccccc1)C(=O)C1CCC(=O)N(CCc2ccccn2)C1 (centres undefined)	11	-13	-3	2	4	0
COc1ccc(/C=N/Nc2ccc(C(=O)O)cc2)cc1Br	36	-5	93*	4	34	66*
COc1cc(C2CC(=O)c3c([nH]c(C(=O)OCCOC(C)C)c3C)C2)cc(OC)c1OC (centres undefined)	38	21	61*	-9	-6	41
CCOC(=O)N1CCN(C(=O)C(=O)Nc2sc3c(c2C(N)=O)CC(C)(C)OC3)CC1	-2	-3	-46	4	8	19
CCNC(=O)C1(C)CCN(C(=O)c2ccc(F)cc2Cl)C1 (centres undefined)	4	15	89*	0	8	2
Cc1ccc2c(c1)/C(=N/O)CCS2	18	3	65*	1	7	-12
Cc1cc(C(=O)CN2CCC(C)CC2)c(C)n1-c1ccccc1F	8	3	82*	-8	29	80*
O=C(Nc1ccc(Cl)cc1C(=O)c1ccccn1)c1ccccc1	12	12	9	-5	-2	-4
Cc1sc(NC(=O)c2ccco2)c(C(c2ccncc2)N2CCOCC2)c1C (centres undefined)	7	2	-22	-5	15	0
C[C@@H]1CN([C@H](C)CO)S(=O)(=O)c2ccc(C#Cc3ccccc3F)cc2O[C@@H]1CN(C)C(=O)Cc1ccccc1	31	26	50*	-10	28	30
Cc1cc(O)c2c(c1O)C(=O)[C@]13C(=C2O)C(=O)[C@@H]2[C@@H](O)[C@H]1[C@@H]1[C@H](O)[C@H]3C(=O)C3=C(O)c4c(O)cc(C)c(O)c4C(=O)[C@]312	30	53*	65*	-19	-21	28
O=C(CCn1cccn1)Nc1ccc2c(c1)OCCO2	-7	6	78*	-3	0	62*
OCC1(CCCc2ccccc2)CCN(C2CCSCC2)CC1	-1	13	-1	-11	13	-2
COc1ccc(-n2c(CCC(=O)O)ccc2-c2ccc(F)cc2)c(OC)c1	3	2	30	10	7	51*

Compound activity (PubChem BioAssay)
